From PubChem BioAssay (NCATS) come the findings set out here.

In experiment [1] the target is Galactokinase (Homo sapiens) (UniProt P51570). Briefly: qHTS Validation Assay for Inhibitors of Human Galactokinase (GALK) (AID 493189). Further: 0% is about no effect. In a few lines: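 GALK (5 nM) with 35 uM ATP and 100 uM galactose in HEPES pH 8.0 with MgCl2, NaCl, DTT and BSA. Reaction ran 1 h at room temperature. Residual ATP read by Kinase-Glo Plus luminescence.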
A general note: In qHTS, concentration-response curves come from the screen itself.

Experiment [2] can be described thus: Validation screen for small molecules that induce DNA re-replication in SW480 colon adenocarcinoma cells (AID 504364). Further: 0% is about no effect. The procedure, abridged:
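Cells are treated 48 hr with test compound, stained 40 min with Hoechst at 37 C, and scanned for nuclear fluorescence; compounds inducing re-replication increase nuclei with elevated intensity.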

Experiment [3] deals with Peptidyl-prolyl cis-trans isomerase NIMA-interacting 1 (Homo sapiens) (UniProt Q13526). Briefly: qHTS Validation Assay to Find Inhibitors of Pin1 (AID 504536; active means well fitted inhibition curve with a large enough effect in the polarisation, with a control signal flat, not every such curve was filed as active; inconclusive means small, poorly fitted or top-dose-only effect, or effect the other way; the % refers to the polarisation;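 further: 0% = full Pin1 enzyme wells and -100% = no-enzyme wells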). In a few lines: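 Fluorescence polarization competition: compounds (titration) displace HiFluor-488-labeled Pin1-1b peptide from Pin1 (0.3 uM final) in pH 7.5 HEPES buffer with DTT, 10 min at room temperature; %Activity normalized to no-enzyme wells, curves fitted.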
Chain of Peptidyl-prolyl cis-trans isomerase NIMA-interacting 1 (Homo sapiens) (Q13526 whole entry, looked up): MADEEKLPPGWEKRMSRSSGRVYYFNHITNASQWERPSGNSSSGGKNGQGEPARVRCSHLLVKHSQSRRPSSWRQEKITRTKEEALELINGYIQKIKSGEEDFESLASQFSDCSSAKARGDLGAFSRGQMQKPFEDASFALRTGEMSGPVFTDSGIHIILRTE

Experiment [4] concerns the target Phosphoglycerate kinase, glycosomal (Trypanosoma brucei brucei) (UniProt P07378). Nature of the experiment: qHTS Validation Assay to Find Inhibitors of Phosphoglycerate Kinase (AID 504547).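 Further: control wells lack PGK and mark full inhibition.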 In a few lines: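 Inhibition of the enzyme is judged by a Kinase-Glo Plus luminescent signal following a one-hour incubation at room temperature. Because 1,3-BPG is unstable, it is made in situ by GAPDH at 100nM final; no-PGK wells define the baseline.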

For experiment [5], the target named is phosphoglycerate mutase (Leishmania major) (UniProt Q4Q090). Nature of the experiment: qHTS Validation Assay to Find Inhibitors of Phosphoglycerate Mutase (AID 504548).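 Further: end-point luminescence from Kinase-GloPlus after the PGAM reaction; series mostly up to about 58 µM; on the % scale 0 is the no-effect control and ±100 the full control effect.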 In a few lines: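 Inhibition of L. major PGAM was assessed by Kinase-GloPlus luminescence following a 45-minute room-temperature reaction with enzyme at 1.25nM final.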
Chain of phosphoglycerate mutase (Leishmania major) (Q4Q090 1-553): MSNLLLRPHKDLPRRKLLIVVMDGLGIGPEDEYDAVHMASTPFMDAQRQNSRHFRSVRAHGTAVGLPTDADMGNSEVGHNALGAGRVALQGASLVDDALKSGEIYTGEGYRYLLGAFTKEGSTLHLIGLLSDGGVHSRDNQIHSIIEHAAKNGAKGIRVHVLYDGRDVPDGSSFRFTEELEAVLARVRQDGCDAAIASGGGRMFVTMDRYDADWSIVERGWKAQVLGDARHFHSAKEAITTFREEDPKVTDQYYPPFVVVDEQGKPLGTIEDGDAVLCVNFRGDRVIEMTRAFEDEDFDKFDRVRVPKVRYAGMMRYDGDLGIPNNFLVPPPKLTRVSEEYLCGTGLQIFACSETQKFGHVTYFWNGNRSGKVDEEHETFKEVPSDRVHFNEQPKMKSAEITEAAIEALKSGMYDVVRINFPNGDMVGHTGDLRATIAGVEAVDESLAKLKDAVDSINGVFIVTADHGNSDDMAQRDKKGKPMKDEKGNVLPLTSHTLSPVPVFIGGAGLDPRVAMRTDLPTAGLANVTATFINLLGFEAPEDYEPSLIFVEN
Experiment [6] deals with Ubiquitin carboxyl-terminal hydrolase 1 (Homo sapiens) (UniProt O94782). Briefly: Inhibitors of USP1/UAF1: Pilot qHTS (AID 504865).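 Further: rhodamine fluorescence freed from ubiquitin-rhodamine substrate followed over time; top concentration of the series differs between compounds; on the % scale 0 is the no-effect control and ±100 the full control effect; nearly all actives have a fitted effect of over 35% in size.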 The procedure, abridged: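 USP1/UAF1 complex at 1 nM preincubated 15 min at room temperature with compound, then Ub-Rho substrate added at 150 nM final. Fluorescence (480/540 nm) read kinetically in 50 mM HEPES pH 7.8, 0.5 mM EDTA, 1 mM TCEP, 0.1 mg/ml BSA, 0.01% Tween-20.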
Chain of Ubiquitin carboxyl-terminal hydrolase 1 (Homo sapiens) (O94782 whole entry, looked up): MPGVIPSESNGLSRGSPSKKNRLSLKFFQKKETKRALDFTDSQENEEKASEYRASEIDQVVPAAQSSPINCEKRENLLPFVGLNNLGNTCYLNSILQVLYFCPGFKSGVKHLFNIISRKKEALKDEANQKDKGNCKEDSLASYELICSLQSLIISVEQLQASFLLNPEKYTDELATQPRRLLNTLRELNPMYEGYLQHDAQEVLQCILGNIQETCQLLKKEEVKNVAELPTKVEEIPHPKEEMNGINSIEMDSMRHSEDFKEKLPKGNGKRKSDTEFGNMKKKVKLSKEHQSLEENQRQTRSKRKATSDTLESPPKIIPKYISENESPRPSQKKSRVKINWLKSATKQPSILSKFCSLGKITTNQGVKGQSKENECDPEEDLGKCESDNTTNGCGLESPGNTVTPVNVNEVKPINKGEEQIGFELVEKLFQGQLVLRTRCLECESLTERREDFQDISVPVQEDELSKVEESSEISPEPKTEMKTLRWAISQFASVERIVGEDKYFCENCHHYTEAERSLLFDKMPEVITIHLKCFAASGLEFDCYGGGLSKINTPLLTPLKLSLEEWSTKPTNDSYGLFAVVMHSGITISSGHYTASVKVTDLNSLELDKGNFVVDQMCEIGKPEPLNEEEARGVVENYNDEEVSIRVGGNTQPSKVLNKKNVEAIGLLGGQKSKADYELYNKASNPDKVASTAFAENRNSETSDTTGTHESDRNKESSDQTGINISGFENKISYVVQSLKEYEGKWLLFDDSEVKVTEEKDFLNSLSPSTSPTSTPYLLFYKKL

A short description of experiment [7]: qHTS for Inhibitors of ATXN expression: Validation of Cytotoxic Assay (AID 588349).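 Further: cells exposed to compound for 72 hr.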 Further: potency means the concentration at half of the fitted maximal effect. In a few lines:
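HEK293, compound dose series, 72 hr / 37 degrees C; viability via CellTiter Glo (intracellular ATP).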

Experiment [8] is described as follows: qHTS for Inhibitors of ATXN expression: Validation (AID 588378). Further: nearly all actives have a fitted effect of over 75% in size. Further: potency means the concentration at half of the fitted maximal effect. In a few lines:
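HEK293 cells carrying ATXN2-firefly luciferase reporter, treated with compound 24 h at 37 °C. Viability read first by CellTiter-Fluor (405/525 nm), then reporter expression by Bright-Glo luminescence; controls were a known ATXN2 expression inhibitor and a luciferase inhibitor.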

The target in experiment [9] is Estrogen receptor (Homo sapiens) (UniProt P03372). Nature of the experiment: qHTS assay for small molecule antagonists of estrogen receptor alpha signaling (AID 588513; active means well fitted curve in the direction sought with a large enough effect in the signal ratio, with a control signal flat, not every such curve was filed as active; inconclusive means small, poorly fitted or top-dose-only effect, or effect the other way, or a change in a side signal; inactive means no such curve, though single readings can be large or run the other way; the % refers to the signal ratio; further: potency means the concentration at half of the fitted maximal effect). In a few lines: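 ER-alpha-UAS-bla GripTite HEK 293 cells in 2% charcoal/dextran-treated FBS medium; compounds titrated (1:2, duplicate), then stimulated with 0.5 nM 17-beta-estradiol for 18 h at 37C. CCF4 beta-lactamase fluorescence; Hill-fit IC50 and efficacy.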
Chain of Estrogen receptor (Homo sapiens) (P03372 whole entry, looked up): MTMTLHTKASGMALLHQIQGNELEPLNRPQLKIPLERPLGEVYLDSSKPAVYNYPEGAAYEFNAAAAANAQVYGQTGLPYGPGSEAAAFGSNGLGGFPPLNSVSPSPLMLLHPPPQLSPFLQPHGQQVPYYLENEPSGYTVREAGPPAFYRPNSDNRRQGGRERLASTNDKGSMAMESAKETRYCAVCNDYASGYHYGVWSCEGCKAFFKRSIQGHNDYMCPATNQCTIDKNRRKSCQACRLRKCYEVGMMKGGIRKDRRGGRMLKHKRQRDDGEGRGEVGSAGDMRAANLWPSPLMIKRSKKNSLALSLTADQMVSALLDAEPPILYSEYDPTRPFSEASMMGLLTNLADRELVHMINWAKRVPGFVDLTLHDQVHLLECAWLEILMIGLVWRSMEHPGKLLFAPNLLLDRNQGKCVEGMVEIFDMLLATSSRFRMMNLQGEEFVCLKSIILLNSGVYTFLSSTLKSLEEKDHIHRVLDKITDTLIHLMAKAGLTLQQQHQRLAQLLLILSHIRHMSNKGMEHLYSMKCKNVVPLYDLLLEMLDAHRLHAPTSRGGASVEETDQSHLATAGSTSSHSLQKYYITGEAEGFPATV

For experiment [10] the target is unchanged. Nature of the experiment: qHTS assay for small molecule agonists of estrogen receptor alpha signaling (AID 588514; calls by dose curve;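 further: 0% = vehicle only and 100% = reference agonist; nearly all actives have a fitted effect of over 70% in size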). In a few lines: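 Reporter-gene assay. […] controls beta-lactamase in HEK 293 GripTite cells; after 18 hrs with compound, CCF4 substrate is added for 2 hrs and fluorescence is read.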
Experiment [11] addresses Glucocorticoid receptor (Homo sapiens) (UniProt P04150). Nature of the experiment: qHTS assay for small molecule agonists of glucocorticoid receptor signaling (AID 588532; active means well fitted curve in the direction sought with a large enough effect in the signal ratio, with a control signal flat; inconclusive means small, poorly fitted or top-dose-only effect, or a change in a side signal; inactive means no such curve, though single readings can be large or run the other way; the % refers to the signal ratio;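 further: 100% = dexamethasone at 0.1 µM and 0% = DMSO only wells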). Particulars: HeLa MMTV-bla, beta-lactamase ratio, agonist, 18 h; stronger effect = higher value; percent of dexamethasone control, DMSO zero. In a few lines: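 Agonist-mode qHTS: GRE-driven beta-lactamase in HeLa cells exposed 18 h to titrated compounds (up to 92 uM), then CCF4 ratio read after 2 h at RT; Hill-fitted EC50, efficacy relative to 0.1 uM dexamethasone.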

Experiment [12] shares this target. Briefly: qHTS assay for small molecule antagonists of glucocorticoid receptor signaling (AID 588533; active means well fitted inhibition curve with a large enough effect in the signal ratio, with a control signal flat, not every such curve was filed as active; inconclusive means small, poorly fitted or top-dose-only effect, or effect the other way, or a change in a side signal; the % refers to the signal ratio;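 further: cells stimulated with 2 nM dexamethasone as agonist; on the % scale 0 is the no-effect control and ±100 the full control effect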). The procedure, abridged: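 Antagonist-mode qHTS: compound titrations added to GRE-bla HeLa cells, then dexamethasone 2 nM final; 18 h, 37 C. CCF4 FRET fluorescence normalized to dexamethasone and DMSO; IC50 from Hill fit.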
Experiment [13] in a line: qHTS assay for small molecule antagonists of peroxisome proliferator-activated receptor delta signaling (AID 588535).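 Further: cells co-treated with a PPAR-delta agonist as stimulator during compound exposure.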 The following applies: HEK293T PPARd-UAS-bla, beta-lactamase FRET ratio, 18 h; 460 nm channel. In a few lines: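 Cell-based beta-lactamase assay in antagonist mode: 4000 HEK293T PPAR-delta-UAS-bla cells per well, 5 hr preincubation then 18 hr compound incubation at 37 C. IC50 obtained by Hill equation fitting.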

Experiment [14] addresses Peroxisome proliferator-activated receptor gamma (Homo sapiens) (UniProt P37231). Briefly: qHTS assay for small molecule agonists of peroxisome proliferator-activated receptor gamma signaling (AID 588536; active means well fitted curve in the direction sought with a large enough effect in the signal ratio, with a control signal flat, not every such curve was filed as active; inconclusive means small, poorly fitted or top-dose-only effect, or effect the other way, or a change in a side signal; inactive means no such curve, though single readings can be large or run the other way; the % refers to the signal ratio;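 further: 0% = DMSO basal wells and 100% = rosiglitazone at 2 µM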). In a few lines:
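HEK293 UAS-bla reporter line, 1% charcoal/dextran FBS; titration, 16 h, 37 C; CCF4 loading 2 h RT; fluorescence 460/530 nm. Normalized to rosiglitazone 2 uM = 100%, DMSO = 0%.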

Experiment [15] has the same target. Nature of the experiment: qHTS assay for small molecule antagonists of peroxisome proliferator-activated receptor gamma signaling (AID 588537; active means well fitted inhibition curve with a large enough effect in the signal ratio, with a control signal flat, not every such curve was filed as active; inconclusive means small, poorly fitted or top-dose-only effect, or effect the other way, or a change in a side signal; the % refers to the signal ratio;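 further: reporter cells co-stimulated with 50 nM rosiglitazone agonist during compound treatment; % of control where 0% means no effect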). In a few lines:
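Inhibitors of agonist-stimulated UAS-bla reporter activity were sought in HEK293 cells; rosiglitazone (50 nM) defined full signal and DMSO baseline. Curves fitted to Hill model gave IC50 and efficacy.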

Experiment [16] addresses Vitamin D3 receptor (Homo sapiens) (UniProt P11473). Nature of the experiment: qHTS assay for small molecule antagonists of vitamin D receptor signaling (AID 588541; calls by dose curve;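 further: receptor activated by calcitriol during compound treatment; series mostly up to about 77 µM; on the % scale 0 is the no-effect control and ±100 the full control effect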). In a few lines:
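Antagonist-mode beta-lactamase reporter assay: HEK293T VDR-UAS-bla cells were exposed to titrated compound alongside 1-alpha,25-dihydroxyvitamin D3 at 3 nM final for 16 h. Values were normalized to the 50 nM agonist control and DMSO basal, with IC50 and efficacy from Hill equation fits.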

Experiment [17] shares this target. Briefly: qHTS assay for small molecule agonists of vitamin D receptor signaling (AID 588543; calls by dose curve;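 further: 0% = DMSO basal and 100% = reference agonist control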). In a few lines: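 VDR-UAS-bla HEK293T cells, 2000/well, 2% charcoal-stripped FBS; compound titration 16 h at 37 C; CCF4 beta-lactamase ratio read. Normalized to 50 nM 1-alpha,25-dihydroxyvitamin D3 (100%) and DMSO; Hill fit gives EC50, efficacy.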
The target in experiment [18] is Bile acid receptor (Homo sapiens) (UniProt Q96RI1). Briefly: qHTS assay for small molecule antagonists of farnesoid X receptor signaling (AID 588526; calls by dose curve; further: on the % scale 0 is the no-effect control and ±100 the full control effect). The procedure, abridged: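 Beta-lactamase reporter antagonist mode: HEK293T FXR-UAS-bla cells, titrated compound, CDCA stimulation, 16 h 37 C, CCF4 dye 2 h RT. Data normalized to CDCA 50 uM and DMSO; Hill-fit IC50.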

The structures appear in SMILES notation. Values joined by “and” are separate entries in the source; they are usually repeats but may differ in a detail not shown here. Equal entries are not always repeated. Active and inactive are the calls of the source. Unless noted, the call rests on the fitted dose curve; in most records, active means well fitted curve in the direction sought with a large enough effect; inconclusive means small, poorly fitted or top-dose-only effect, or another doubt; inactive means no such curve, though single readings can be large; an effect the other way counts as inactive or inconclusive.

Chain of Peroxisome proliferator-activated receptor gamma (Homo sapiens) (P37231 whole entry, looked up): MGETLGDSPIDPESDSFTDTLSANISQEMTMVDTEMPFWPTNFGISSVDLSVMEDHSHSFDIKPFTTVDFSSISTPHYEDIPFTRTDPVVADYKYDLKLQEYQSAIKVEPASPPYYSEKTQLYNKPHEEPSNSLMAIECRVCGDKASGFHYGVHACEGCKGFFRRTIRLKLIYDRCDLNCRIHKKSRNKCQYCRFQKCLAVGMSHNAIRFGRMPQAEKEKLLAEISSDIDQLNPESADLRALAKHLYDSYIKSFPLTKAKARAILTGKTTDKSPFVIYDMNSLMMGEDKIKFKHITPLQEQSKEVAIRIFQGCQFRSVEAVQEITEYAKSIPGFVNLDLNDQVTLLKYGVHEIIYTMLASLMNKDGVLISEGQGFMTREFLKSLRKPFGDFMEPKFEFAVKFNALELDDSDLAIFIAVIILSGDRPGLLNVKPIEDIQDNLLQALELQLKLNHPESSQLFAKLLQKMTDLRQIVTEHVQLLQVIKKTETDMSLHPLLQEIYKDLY
Chain of Vitamin D3 receptor (Homo sapiens) (P11473 whole entry, looked up): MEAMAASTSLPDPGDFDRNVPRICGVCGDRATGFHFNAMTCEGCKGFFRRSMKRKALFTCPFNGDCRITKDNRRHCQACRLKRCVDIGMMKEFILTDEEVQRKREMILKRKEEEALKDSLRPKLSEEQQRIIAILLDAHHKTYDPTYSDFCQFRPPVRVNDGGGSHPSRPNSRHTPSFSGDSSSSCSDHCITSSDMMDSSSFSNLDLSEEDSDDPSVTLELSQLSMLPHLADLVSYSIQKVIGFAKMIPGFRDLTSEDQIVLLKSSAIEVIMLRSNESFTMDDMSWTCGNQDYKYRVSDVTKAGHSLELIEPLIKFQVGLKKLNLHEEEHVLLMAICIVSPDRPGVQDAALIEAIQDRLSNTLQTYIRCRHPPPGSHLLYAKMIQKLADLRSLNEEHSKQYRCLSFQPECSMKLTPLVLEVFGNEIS
Chain of Phosphoglycerate kinase, glycosomal (Trypanosoma brucei brucei) (P07378 whole entry, looked up): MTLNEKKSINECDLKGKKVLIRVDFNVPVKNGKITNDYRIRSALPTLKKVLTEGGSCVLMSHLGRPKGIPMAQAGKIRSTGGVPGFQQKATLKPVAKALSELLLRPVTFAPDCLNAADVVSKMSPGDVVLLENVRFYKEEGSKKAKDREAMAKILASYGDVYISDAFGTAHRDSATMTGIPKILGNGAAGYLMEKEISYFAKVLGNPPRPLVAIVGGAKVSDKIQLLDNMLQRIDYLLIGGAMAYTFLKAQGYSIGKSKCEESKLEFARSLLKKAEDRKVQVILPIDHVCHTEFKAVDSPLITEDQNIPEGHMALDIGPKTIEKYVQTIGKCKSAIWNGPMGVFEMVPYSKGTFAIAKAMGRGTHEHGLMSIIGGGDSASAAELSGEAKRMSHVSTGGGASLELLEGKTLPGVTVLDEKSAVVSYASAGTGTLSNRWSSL
Chain of Galactokinase (Homo sapiens) (P51570 whole entry, looked up): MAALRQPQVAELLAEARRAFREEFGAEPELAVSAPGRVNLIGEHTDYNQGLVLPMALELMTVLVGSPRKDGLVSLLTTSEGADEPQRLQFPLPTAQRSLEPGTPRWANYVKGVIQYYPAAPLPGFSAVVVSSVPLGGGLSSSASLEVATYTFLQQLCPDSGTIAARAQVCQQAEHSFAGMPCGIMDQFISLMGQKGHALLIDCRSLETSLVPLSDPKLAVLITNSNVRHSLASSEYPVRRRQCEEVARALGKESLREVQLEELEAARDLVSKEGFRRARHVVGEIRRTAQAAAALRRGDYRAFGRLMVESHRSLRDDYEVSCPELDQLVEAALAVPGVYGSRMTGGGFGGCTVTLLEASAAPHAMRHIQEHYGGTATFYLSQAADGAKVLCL
Chain of Glucocorticoid receptor (Homo sapiens) (P04150 whole entry, looked up): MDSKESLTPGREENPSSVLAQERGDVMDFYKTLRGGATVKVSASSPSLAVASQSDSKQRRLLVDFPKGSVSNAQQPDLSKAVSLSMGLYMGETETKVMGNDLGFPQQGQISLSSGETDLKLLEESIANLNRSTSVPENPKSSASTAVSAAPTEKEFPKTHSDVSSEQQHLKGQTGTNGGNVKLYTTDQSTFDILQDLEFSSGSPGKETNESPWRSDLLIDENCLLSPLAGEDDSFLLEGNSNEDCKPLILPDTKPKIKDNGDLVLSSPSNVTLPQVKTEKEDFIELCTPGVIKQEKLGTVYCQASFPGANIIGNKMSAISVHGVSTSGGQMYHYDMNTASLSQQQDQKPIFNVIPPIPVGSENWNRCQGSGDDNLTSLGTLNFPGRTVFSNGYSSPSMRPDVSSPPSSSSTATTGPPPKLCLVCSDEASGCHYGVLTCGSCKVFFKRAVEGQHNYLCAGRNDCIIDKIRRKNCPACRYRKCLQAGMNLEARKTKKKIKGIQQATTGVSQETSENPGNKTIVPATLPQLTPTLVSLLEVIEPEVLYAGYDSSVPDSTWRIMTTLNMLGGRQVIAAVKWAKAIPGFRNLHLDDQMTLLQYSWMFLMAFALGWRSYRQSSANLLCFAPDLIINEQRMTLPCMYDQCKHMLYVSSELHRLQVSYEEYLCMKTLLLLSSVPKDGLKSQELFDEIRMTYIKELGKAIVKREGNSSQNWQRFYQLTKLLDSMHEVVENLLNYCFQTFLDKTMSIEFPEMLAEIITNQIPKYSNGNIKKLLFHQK

`CCCNC(=O)NS(=O)(=O)c1ccc(Cl)cc1`: the compound was classed as inactive in experiment [1], in experiment [2], in experiment [3], in [4], in [5] and in [10]. The compound was classed as inactive in experiment [14], in [16] and in experiment [17]. In addition, the Potency result in experiment [6], in experiment [7], in [8], in [9], in experiment [12] and in [15] was “inactive” throughout. The activation in experiment [11] was 0.922% (inactive) and 6.93% (inactive). In addition, the max response in experiment [13] worked out at 8.72%.
Take `CCCCC1C(=O)N(c2ccccc2)N(c2ccccc2)C1=O`: the result in experiment [1], in experiment [2], in experiment [3], in experiment [4], in experiment [5] and in experiment [10] was inactive. The result in experiment [18] and in experiment [14] was inactive. Further, the Potency result in [6], in experiment [7], in experiment [8], in [9], in [12] and in experiment [15] was “inactive” in each case. For the same compound, the activation in experiment [11] was -0.201% (inactive) and -2.53% (inactive).
For the compound `O=C1NC(=O)C(c2ccccc2)(c2ccccc2)N1`, the compound was classed as inactive in experiment [1], in experiment [2], in experiment [3], in [4], in [5] and in [14]. Besides, the Potency result in experiment [6], in [7], in experiment [8], in experiment [12] and in experiment [15] was “inactive” each time. The activation in [11] was -3.98% (inactive) and -0.765% (inactive) and -12.7% (inactive). In experiment [13], the max response is -66.4% and 31.2% and 54.5%.
As to `CC1=C(/C=C/C(C)=C/C=C/C(C)=C/C(=O)Nc2ccc(O)cc2)C(C)(C)CCC1`, the result in experiment [1], in [2], in experiment [3], in experiment [4], in experiment [5] and in [10] was inactive. In [17], the call was inactive. Also, the Potency entry in experiment [6] is “inactive”. The figures for the Potency in experiment [7], in experiment [8] and in experiment [9] were 31.6 µM (active), 31.6 µM (active) and 15.8 µM [inconclusive] (active), respectively.
As to `O=C1NCC2(CCN(CCc3ccccc3)CC2)O1`, the outcome in experiment [1], in experiment [2], in experiment [3], in [4] and in experiment [5] was inactive. In addition, the Potency entry in experiment [6], in [7] and in [8] was “inactive” each time.
For the compound `CC(=O)N[C@@H](CS)C(=O)O`, the compound was called inactive in [1], in [2], in [3], in experiment [4], in experiment [5] and in experiment [18]. Besides, the compound was called inactive in experiment [14] and in [16]. Besides, the Potency entry in experiment [6], in experiment [7], in experiment [8] and in experiment [12] was “inactive” throughout. For the same compound, the max response in experiment [13] was -4.28%.
`CN(C)CCC(c1ccccc1)c1ccccn1` (stereo not given): the compound was called inactive in experiment [1], in experiment [2], in experiment [3], in experiment [4], in experiment [5] and in [14]. The compound was called inactive in experiment [16] and in [17]. Further, the Potency entry in experiment [6], in experiment [7] and in experiment [8] was “inactive” throughout. Besides, the activation in experiment [11] is 4.14% (inactive). Also, in experiment [13], the max response stood at 37.9%.
